Screens deposited in PubChem by Sanford-Burnham Center for Chemical Genomics.
CYP2C9 act: increases human cytochrome P450 2C9 activity | activation factor at 5 µM | recombinant CYP2C9, luciferin-H conversion, luminescence; hits give high values; factor 1 = untreated enzyme, 0 = blocked | AID 1024 | P11712 | actives 1.4% (n = 96,000);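 active = activation factor of 2 or more for CYP2C9 at a 5 µM dose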;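 also: 0 = sulfaphenazole-blocked wells and 1 = vehicle-only wells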
CYP2C19 activ: activators of human cytochrome P450 2C19 | recombinant CYP2C19, luciferin-H EGE luminescence; hits give high values; 0 = fully inhibited enzyme, 1 = untreated enzyme | activation factor at 5 µM | P33261 | 96,000 tested, under 10 active;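 active = activation factor of at least 2 at 5 µM in the primary screen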;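 also: 0 = wells with 2.5 mM tranylcypromine and 1 = vehicle-only wells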
Target sequence (P33261 whole entry, looked up): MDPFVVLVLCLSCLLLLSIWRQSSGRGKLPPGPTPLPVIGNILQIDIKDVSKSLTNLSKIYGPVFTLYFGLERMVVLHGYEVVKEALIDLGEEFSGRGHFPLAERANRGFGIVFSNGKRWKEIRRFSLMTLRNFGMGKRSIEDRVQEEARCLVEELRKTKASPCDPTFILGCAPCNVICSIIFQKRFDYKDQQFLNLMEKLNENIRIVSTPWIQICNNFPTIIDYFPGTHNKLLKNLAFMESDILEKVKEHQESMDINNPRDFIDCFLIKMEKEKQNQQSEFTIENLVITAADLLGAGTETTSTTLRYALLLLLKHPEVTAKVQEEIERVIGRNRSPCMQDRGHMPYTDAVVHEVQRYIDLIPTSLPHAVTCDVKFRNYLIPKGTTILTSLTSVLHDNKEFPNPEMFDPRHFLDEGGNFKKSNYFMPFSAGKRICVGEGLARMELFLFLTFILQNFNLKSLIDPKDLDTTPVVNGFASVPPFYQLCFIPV
PLAP activator: activators of human placental alkaline phosphatase | actives 1.2% (n = 96,000) | purified PLAP enzyme, luminescent substrate read-out; hits give high values | P05187 | activation fold at 20 µM; in the data active = activation fold above about 2
CYP2C19 inh: inhibitors of human CYP2C19; inhibition, % at 5 µM; AID 778; CYP2C19 Supersomes, luciferin-H EGE luminescence, 30 min; actives 21% (n = 96,000); P33261;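 active = CYP2C19 inhibition above a set limit at 5 µM in the primary screen, cut at about 50% in these data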;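 also: plate controls were negative control wells for no effect and 2.5 mM tranylcypromine positive control for full effect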
CYP2C9 inh: inhibitors of human CYP2C9 | inhibition, % at 5 µM | CYP2C9 Supersomes, luciferin-H conversion, luminescence | actives 20% (n = 96,000) | AID 777;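 active = blocking of liver enzyme CYP2C9 beyond about 50% at 5 µM, limit read from the data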
Numbers without * were called inactive. An excerpt weighted towards active compounds, which were near 31% of everything screened.

SMILES | CYP2C9 act | CYP2C19 activ | PLAP activator | CYP2C19 inh | CYP2C9 inh
Cc1cccc(C(=O)OCc2cnc(Cl)s2)c1 | 1 | 0.8 | 0.9 | 17.1 | 0.3
CCC(C)(C)n1nnnc1C(c1ccc(OC)c(OC)c1)N1CCN(c2ccccc2)CC1 (centres undefined) | 0.3 | 0.3 | 1.7 | 67.9* | 70.6*
COc1ccc(C(=O)c2c(C(F)(F)F)oc3c2C(=O)c2ccccc2C3=O)cc1OC | 0.6 | 0.3 | 1.7 | 66.9* | 43.3
Cc1ccc(Oc2ccc(NC(=O)CCC(=O)OCC(=O)c3cccs3)cc2)cc1C | 1 | 0.9 | 1 | 7.0 | -1.3
C1CCCN(CCCCN2CCCCCC2)CC1 | 0.9 | 1 | 0.8 | -3.4 | 7.7
O=C(CCC(=O)OCc1ccc(C(=O)Oc2ccccc2)cc1)Nc1cccc2ccccc12 | 0.5 | 0.9 | 0.9 | 5.3 | 46.2
COc1cc2c(cc1OC)C1(Nc3c-2c(Cc2ccccc2)nn3-c2ccccc2)C(=O)Nc2ccccc21 (centres undefined) | 0.6 | 1 | 1.7 | 0.4 | 40.9
COC(=O)c1c(-c2ccc(Br)cc2)csc1NC(=O)Cc1ccc(OC)c(OC)c1 | 0.4 | 0.7 | 1.7 | 30.6 | 63.2*
Cc1ccccc1OCCNc1cc(N2CCCCC2)ccc1[N+](=O)[O-] | 0.1 | 0.1 | 0.5 | 89.3* | 94.6*
Cc1ccc(NC(=S)NCCc2c[nH]c3ccccc23)cc1 | 0.8 | 0.1 | 0.6 | 86.2* | 18.9
CC1Cc2ccccc2N1C(=O)CCNS(=O)(=O)c1cccc2nsnc12 (centres undefined) | 1.7 | 0.1 | 0.8 | 87.7* | -65.1
Cc1cccc(N/C=C/C(=C(C#N)C#N)N(C)C)c1 | 0.1 | 0.2 | 0.8 | 76.1* | 87.4*
CN(C)S(=O)(=O)c1ccc(S(=O)(=O)Nc2ccc3c(c2)oc2ccccc23)cc1 | 0.7 | 1.2 | 1.4 | -18.5 | 28.0
Cc1cccc(N(CC(=O)NCc2ccc3c(c2)OCO3)C(=O)CCC(=O)Nc2ccccn2)c1 | 0.7 | 0.4 | 1.6 | 60.8* | 28.1
COCCNC(=O)C(c1ccco1)N(Cc1ccc(OC)cc1)C(=O)Cn1nnc2ccccc21 (centres undefined) | 1.1 | 1 | 1.4 | -4.1 | -6.0
CCOC(=O)c1ccc2c(c1)nc(COc1ccc3ccccc3c1)n2CC | 0.5 | 0.8 | 0.9 | 17.9 | 47.6
CC(=O)c1ccc(N2CCN(C(=O)C3CCN(S(=O)(=O)Cc4ccccc4)CC3)CC2)cc1 | 0.3 | 1 | 1.4 | 4.2 | 66.7*
Cc1ccc(NC(=O)c2c(C(F)(F)F)nn(C)c2SCc2cccc(C(F)(F)F)c2)cc1C | 0.1 | 0.5 | 1 | 45.8 | 91.9*
COc1ccc(CC2CCOC2=O)cc1 (centres undefined) | 1 | 0.2 | 0.9 | 76.5* | 3.2
COc1cccc(CNC(=O)C2CCN(S(=O)(=O)c3ccc4c(c3)CCC(=O)N4)CC2)c1 | 0.8 | 1.1 | 0.9 | -6.3 | 22.4
COc1ccccc1NC(=O)Cn1cnc2c(cnn2-c2ccc(C)c(C)c2)c1=O | 0.9 | 1 | 0.9 | 1.9 | 13.7
CCOC(=O)c1cc2c(s1)-c1ccccc1CC2 | 1.1 | 0.9 | 1 | 5.4 | -7.6
COc1ccc(OC)c(N(CC(N)=O)S(=O)(=O)c2ccc(OC)c(OC)c2)c1 | 0.6 | 0.2 | 0.9 | 78.3* | 45.0
Cn1nc(-c2ccccc2F)c2cc(C(=O)Nc3ccc4c(c3)OCCO4)sc21 | 0.2 | 0.6 | 1.6 | 42.2 | 81.1*
COc1ccc(OC)c(S(=O)(=O)N2CCC(C(=O)NCCc3ccccc3)CC2)c1 | 3.2* | 0.6 | 1.4 | 41.2 | -216.5
SMILES | CYP2C9 act | CYP2C19 activ | PLAP activator | CYP2C19 inh | CYP2C9 inh
O=[N+]([O-])c1ccccc1C1Nc2cccc3cccc(c23)N1 | 0.3 | 0 | 1.2 | 99.2* | 69.5*
Cc1nn(-c2nc3ccccc3s2)c(N)c1-c1ccccc1 | 0.8 | 0.9 | 1.4 | 10.6 | 20.7
COc1cc(C(=O)Nc2cc(Cl)ccc2C)c(-n2cnnn2)cc1OC | 1.2 | 1.1 | 1 | -12.2 | -18.6
COCCN(CC(=O)NCc1ccc(F)cc1)C(=O)CCC(=O)Nc1nccs1 | 0.9 | 1 | 1.3 | 1.3 | 11.6
CCOc1ccc(N(CC(=O)OC)S(=O)(=O)c2ccc3c(c2)n(C)c(=O)c(=O)n3C)cc1 | 0.4 | 0.9 | 1.4 | 10.7 | 56.1*
Cc1cc(C)nc(SCCn2c(N3CCC(C)CC3)nc3c2c(=O)n(C)c(=O)n3C)n1 | 1.1 | 1.1 | 1.3 | -5.3 | -8.0
Cc1ccc(C(=O)Nc2c(C(=O)N3CCOCC3)cnn2-c2ccccc2)cc1 | 1.2 | 1.2 | 1.3 | -17.3 | -16.3
Cc1ccc(NC(=O)CSc2nccn2Cc2ccccc2)cc1C | 2* | 0.7 | 0.8 | 34.4 | -95.6
COC(=O)c1ccc(-n2nnnc2SCC(=O)Nc2cc(OC)ccc2OC)cc1 | 0.9 | 0.9 | 0.9 | 14.0 | 10.9
CCOc1ccc(C(=O)Nc2ccccc2N2CCCC2)cc1 | 1.1 | 0.9 | 1 | 10.2 | -9.1
CN(C)c1ccc(N/C=C/C(=O)c2ccco2)cc1 | 0.7 | 0.5 | 0.7 | 46.9 | 29.4
Cc1c(C(=O)Oc2cccc3ccccc23)cnn1-c1ccccc1 | 0.6 | 0.3 | 1.2 | 67.2* | 40.1
C=CCOc1cccc(C2C(C(=O)c3ccco3)=C(O)C(=O)N2CCN2CCOCC2)c1 (centres undefined) | 0.9 | 1 | 1.5 | 3.8 | 5.4
CS(=O)(=O)N(CC(=O)Nc1ccc2c(c1)OCO2)Cc1ccc(Cl)cc1 | 0.2 | 0.2 | 1 | 84.4* | 77.4*
CC(C)N(Cc1nc(-c2ccc(Cl)cc2)no1)C(=O)CCC1CCCC1 | 0.7 | 0.7 | 1.5 | 29.8 | 33.1
COCCn1nnnc1C(c1cccs1)N1CCN(c2ccccc2)CC1 (centres undefined) | 0.5 | 0.6 | 1.1 | 44.1 | 50.8*
COc1ccc(N(C(=O)C(C)C)S(=O)(=O)c2cccs2)cc1 | 0.2 | 0 | 1.2 | 97.0* | 80.2*
O=C(CSc1ccc(Cl)cc1)Nc1cccc(-c2nc3ncccc3o2)c1 | 0.5 | 1 | 0.8 | 3.9 | 51.1*
Cc1ccc2cc(CN(C(=O)c3ccco3)c3ccccc3)c(=O)[nH]c2c1 | 0.8 | 0.8 | 1 | 17.3 | 22.1
O=C(Cn1cnc2c(cnn2-c2ccc(F)cc2)c1=O)NCC1CCCO1 (centres undefined) | 1.1 | 1 | 0.9 | 1.2 | -9.4
Cc1ccccc1CS(=O)(=O)c1cnc2ccccc2n1 | 2.3* | 0.1 | 1 | 93.2* | -129.2
CCCOc1c(OC)cccc1C1CC(=O)Nc2cc3c(cc21)OCO3 (centres undefined) | 0.5 | 0 | 1.1 | 95.6* | 51.7*
